# Source: the supplement of paper PMC3545927
# The other results are listed elsewhere or left out. No count for the full screen is at hand.
# Target: furin, P09958
# Assay: furin cleavage Z-score vs untreated control; higher = more cleavage, active = 3.5 or more, inactive = 1 or less, 8 variable residues between constant flanks
# Outline: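 To give the cleavage Z-score, log read counts were set against furin-free reactions, lowess-adjusted and scaled by median absolute deviation. These counts came from PCR adapter-tagged, sequenced DNA released when purified furin cut 8-mer peptides fused to a cDNA oligonucleotide and held on magnetic beads by their N-terminus. Digests were 0.01 ml, 1:10 enzyme:substrate, in 50 mM HEPES pH 7.5 with CaCl2 and NaCl, for 7.5, 15 or 30 min.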
# furin, P09958, sequence (P09958 whole entry): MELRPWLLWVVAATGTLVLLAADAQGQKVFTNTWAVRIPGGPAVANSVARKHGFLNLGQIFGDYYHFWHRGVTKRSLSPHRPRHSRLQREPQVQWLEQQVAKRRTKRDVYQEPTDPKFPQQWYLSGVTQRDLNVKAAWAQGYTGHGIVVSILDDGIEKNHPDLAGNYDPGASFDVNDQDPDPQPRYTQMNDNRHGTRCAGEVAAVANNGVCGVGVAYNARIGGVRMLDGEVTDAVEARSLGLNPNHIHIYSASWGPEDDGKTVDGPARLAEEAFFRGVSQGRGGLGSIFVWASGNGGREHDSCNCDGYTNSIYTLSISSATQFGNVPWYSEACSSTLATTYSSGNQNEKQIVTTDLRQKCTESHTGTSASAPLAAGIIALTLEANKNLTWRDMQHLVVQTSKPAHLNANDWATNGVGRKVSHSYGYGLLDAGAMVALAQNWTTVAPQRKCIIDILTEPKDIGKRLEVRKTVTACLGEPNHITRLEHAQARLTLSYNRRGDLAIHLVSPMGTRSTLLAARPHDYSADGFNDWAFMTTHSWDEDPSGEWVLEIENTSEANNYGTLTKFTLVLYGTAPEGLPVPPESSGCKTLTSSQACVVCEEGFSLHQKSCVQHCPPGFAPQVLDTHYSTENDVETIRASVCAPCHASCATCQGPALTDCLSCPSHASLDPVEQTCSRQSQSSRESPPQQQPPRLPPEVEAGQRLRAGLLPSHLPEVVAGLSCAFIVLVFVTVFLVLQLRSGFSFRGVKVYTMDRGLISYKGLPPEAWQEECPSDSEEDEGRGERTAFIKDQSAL
Sequence,furin cleavage Z-score (7.5 min),furin cleavage Z-score (15 min),furin cleavage Z-score (30 min)
CASVWKDLLEAGNASASA [HC1431],-0.463 (inactive),0.374 (inactive),-0.00259 (inactive)
CASSLTVTQLAGNASASA [HC1135],0.41 (inactive),-0.51 (inactive),-0.191 (inactive)
CADVAVLTSMAGNASASA [HC1244],0.796 (inactive),0.438 (inactive),-0.848 (inactive)
CASVPCSAHLAGNASASA [HC2490],0.673 (inactive),0.436 (inactive),1.54
CAASQLSAPSAGNASASA [HC1262],0.172 (inactive),0.594 (inactive),2.91
CATTPCNGSWAGNASASA [HC78],-0.41 (inactive),0.152 (inactive),0.215 (inactive)
CARYISWCLWAGNASASA [HC579],-0.0545 (inactive),0.138 (inactive),0.846 (inactive)
CAEVVTSTWPAGNASASA [HC2259],-1.41 (inactive),-0.126 (inactive),0.24 (inactive)
CARPQPQRRAAGNASASA [FS-86],2.58,5.58 (active),5.07 (active)
CALAQRQRRIAGNASASA [FS-347],0.264 (inactive),-0.423 (inactive),0.578 (inactive)
CAQRQRQRRAAGNASASA [FS-1253],8.09 (active),6.53 (active),6.09 (active)
CARLKKKVKQAGNASASA [FS-3196],-1.36 (inactive),-0.919 (inactive),0.354 (inactive)
CARLKRRVKSAGNASASA [FS-2351],4.89 (active),6 (active),4.82 (active)
CARLKRRLVPAGNASASA [FS-2708],2.61,4.61 (active),5.01 (active)
CAKVCCSMSYAGNASASA [HC1994],1.97,0.312 (inactive),0.855 (inactive)
CARSRRGLFAAGNASASA [FS-2816],2.59,2.97,6.66 (active)
CARLRRGLAAAGNASASA [FS-1908],0.841 (inactive),1.22,1.44
CARFDRQIFIAGNASASA [FS-2012],-0.31 (inactive),-0.173 (inactive),-0.368 (inactive)
CARSRRGIFIAGNASASA [FS-2312],1.57,2.13,4.7 (active)
CAREKRFCTGAGNASASA [FS-2329],2.75,4.22 (active),4.58 (active)
CAREKRGPSGAGNASASA [FS-3153],0.65 (inactive),-0.112 (inactive),0.123 (inactive)

Sequence,furin cleavage Z-score (7.5 min),furin cleavage Z-score (15 min),furin cleavage Z-score (30 min)
CAREKRFTFVAGNASASA [FS-1694],-0.942 (inactive),0.437 (inactive),3.16
CAREKRGWTMAGNASASA [FS-2549],0.613 (inactive),1.51,2.06
CAREKRGLFGAGNASASA [FU1],0.425 (inactive),4.29 (active),0.496 (inactive)
CAVVCCSMEYAGNASASA [HC2072],-2.66 (inactive),0.354 (inactive),1.04
CAGGRHLIFCAGNASASA [HC854],-0.514 (inactive),-0.469 (inactive),-1.05 (inactive)
CAKQSGENLPAGNASASA [HC949],0.51 (inactive),-0.215 (inactive),-0.135 (inactive)
CAEYDLELITAGNASASA [HC1549],-0.697 (inactive),-1.21 (inactive),-2.02 (inactive)
CACPNIIKRSAGNASASA [FS-1515],2.47,0.593 (inactive),1.43
CAKSSRIKRSAGNASASA [FS-46],11.3 (active),10.3 (active),8.65 (active)
CAVRTRIKRSAGNASASA [FS-1179],12.5 (active),13.6 (active),9.29 (active)
CASLKKIKRSAGNASASA [FS-297],7.52 (active),5.89 (active),5.86 (active)
CAASPKGPVIAGNASASA [HC706],0.401 (inactive),-0.666 (inactive),-0.477 (inactive)
CATDNSSPPVAGNASASA [HC766],0.776 (inactive),0.102 (inactive),-1.25 (inactive)
CATHRRTKRFAGNASASA [FS-1291],4.37 (active),4.6 (active),3.54 (active)
CATLKRTRKFAGNASASA [FS-728],0.831 (inactive),2.85,1.42
CAATSILGIGAGNASASA [HC822],-1.81 (inactive),-0.57 (inactive),0.323 (inactive)
CAYIRRTKRFAGNASASA [FS-576],1.05,1.14,0.61 (inactive)
CAGNRRLKRFAGNASASA [FS-330],8.6 (active),8.74 (active),8.35 (active)
CAATSRTKRFAGNASASA [FS-403],8.04 (active),8.57 (active),8.59 (active)
CAGHFRLKRTAGNASASA [FS-781],7.47 (active),7.94 (active),7.12 (active)
CAMEECNQHLAGNASASA [HC38],0.469 (inactive),2.66,0.708 (inactive)
